Reference: PubChem BioAssay AID1159580 (chemical genetic matrix, 2015)
The campaign covered roughly 5,500 compounds. About 2,000 (36%) were called active. Not shown: some 18% with an inconclusive outcome. Cut-off read from the data, not from the text of the source: active = normalized growth mostly below about 0.91 (no sharp cut-off); inconclusive = no clear call, values can overlap the other calls; inactive = mostly above about 0.92. The list shows a part of the results.

Assay: chemical genetic growth profiling, strain panel (AID 1159580);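 note: tested at 20 µM; growth read once vehicle control cultures reached saturation at 30 °C; 1 = growth at the plate median or of vehicle wells; lower values mean less growth of the strain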
Settings: growth OD

Measured: normalized growth

CCCCC(=O)N(Cc1ccc(-c2ccccc2-c2nn[nH]n2)cc1)[C@H](C(=O)O)C(C)C
inactive: S. cerevisiae deletion strains, locus YJR066W, strain TOR1, stronger effect = lower value 0.959 | S. cerevisiae deletion strains, locus YJR075W, strain HOC1, stronger effect = lower value 1 | S. cerevisiae deletion strains, locus YKL009W, strain mrt4, stronger effect = lower value 0.968 | S. cerevisiae deletion strains, locus YKL068W, stronger effect = lower value 0.964 | S. cerevisiae deletion strains, locus YKL085W, strain MDH1 (second series), stronger effect = lower value 0.959 | S. cerevisiae deletion strains, locus YKL085W, strain MDH1, stronger effect = lower value 0.959 | S. cerevisiae deletion strains, locus YKL160W, strain elf1, stronger effect = lower value 1.01 | S. cerevisiae deletion strains, locus YKL190W, strain CNB1, stronger effect = lower value 0.986 | S. cerevisiae deletion strains, locus YKR001C, strain vps1, stronger effect = lower value 0.987 | S. cerevisiae deletion strains, locus YKR026C, strain gcn3, stronger effect = lower value 0.985 | S. cerevisiae deletion strains, locus YKR091W, strain srl3, stronger effect = lower value 0.981 | S. cerevisiae deletion strains, locus YLL001W, strain dnm1, stronger effect = lower value 0.993 | S. cerevisiae deletion strains, locus YLL026W, stronger effect = lower value 0.998 | S. cerevisiae deletion strains, locus YLL041C, strain sdh2, stronger effect = lower value 1 | S. cerevisiae deletion strains, locus YLR027C, strain aat2, stronger effect = lower value 0.999 | S. cerevisiae deletion strains, locus YLR039C, strain RIC1, stronger effect = lower value 0.963 | S. cerevisiae deletion strains, locus YLR058C, strain SHM2, stronger effect = lower value 1 | S. cerevisiae deletion strains, locus YLR102C, strain apc9, stronger effect = lower value 0.975 | S. cerevisiae deletion strains, locus YLR113W, strain HOG1, stronger effect = lower value 0.987 | S. cerevisiae deletion strains, locus YLR221C, strain rsa3, stronger effect = lower value 0.977 | S. cerevisiae deletion strains, locus YLR258W, strain gsy2, stronger effect = lower value 0.989 | S. cerevisiae deletion strains, locus YLR262C, strain YPT6 (second series), stronger effect = lower value 1 | S. cerevisiae deletion strains, locus YLR262C, strain YPT6, stronger effect = lower value 0.981 | S. cerevisiae deletion strains, locus YLR268W, strain sec22, stronger effect = lower value 0.977 | S. cerevisiae deletion strains, locus YLR320W, strain mms22, stronger effect = lower value 0.993 | S. cerevisiae deletion strains, locus YLR330W, strain CHS5, stronger effect = lower value 0.99 | S. cerevisiae deletion strains, locus YLR342W, strain FKS1 (second series), stronger effect = lower value 1.01 | S. cerevisiae deletion strains, locus YLR342W, strain FKS1, stronger effect = lower value 1.02 | S. cerevisiae deletion strains, locus YLR357W, strain rsc2, stronger effect = lower value 0.976 | S. cerevisiae deletion strains, locus YLR370C, strain arc18, stronger effect = lower value 1 | S. cerevisiae deletion strains, locus YLR371W, strain rom2, stronger effect = lower value 0.977 | S. cerevisiae deletion strains, locus YLR384C, strain iki3, stronger effect = lower value 1.01 | S. cerevisiae deletion strains, locus YLR418C, strain cdc73, stronger effect = lower value 0.989 | S. cerevisiae deletion strains, locus YML016C, strain PPZ1, stronger effect = lower value 0.994 | S. cerevisiae deletion strains, locus YML032C, strain rad52, stronger effect = lower value 0.985 | S. cerevisiae deletion strains, locus YML120C, strain ndi1, stronger effect = lower value 0.981 | S. cerevisiae deletion strains, locus YML124C, strain tub3, stronger effect = lower value 0.985 | S. cerevisiae deletion strains, locus YMR058W, strain fet3, stronger effect = lower value 0.982 | S. cerevisiae deletion strains, locus YMR078C, strain ctf18, stronger effect = lower value 0.995 | S. cerevisiae deletion strains, locus YMR125W, strain sto1, stronger effect = lower value 0.932 | S. cerevisiae deletion strains, locus YMR129W, stronger effect = lower value 0.983 | S. cerevisiae deletion strains, locus YMR205C, strain PFK2, stronger effect = lower value 0.994 | S. cerevisiae deletion strains, locus YMR223W, strain ubp8, stronger effect = lower value 0.994 | S. cerevisiae deletion strains, locus YMR231W, strain pep5, stronger effect = lower value 1 | S. cerevisiae deletion strains, locus YMR263W, strain SAP30, stronger effect = lower value 0.975 | S. cerevisiae deletion strains, locus YMR307W, strain GAS1, stronger effect = lower value 1.04 | S. cerevisiae deletion strains, locus YNL067W, strain RPL9B, stronger effect = lower value 0.985 | S. cerevisiae deletion strains, locus YNL071W, strain lat1, stronger effect = lower value 0.991 | S. cerevisiae deletion strains, locus YNL128W, strain TEP1, stronger effect = lower value 0.969 | S. cerevisiae deletion strains, locus YNL153C, strain GIM3, stronger effect = lower value 0.991 | S. cerevisiae deletion strains, locus YNL183C, strain NPR1, stronger effect = lower value 0.956 | S. cerevisiae deletion strains, locus YNL209W, strain ssb2, stronger effect = lower value 0.989 | S. cerevisiae deletion strains, locus YNL233W, strain BNI4, stronger effect = lower value 0.995 | S. cerevisiae deletion strains, locus YNL248C, strain rpa49, stronger effect = lower value 0.947 | S. cerevisiae deletion strains, locus YNL250W, strain rad50, stronger effect = lower value 0.944 | S. cerevisiae deletion strains, locus YNL271C, strain bni1, stronger effect = lower value 0.98 | S. cerevisiae deletion strains, locus YNL298W, strain CLA4, stronger effect = lower value 0.971 | S. cerevisiae deletion strains, locus YNL307C, strain MCK1, stronger effect = lower value 0.98 | S. cerevisiae deletion strains, locus YNL322C, strain KRE1 (second series), stronger effect = lower value 0.988 | S. cerevisiae deletion strains, locus YNL322C, strain KRE1, stronger effect = lower value 0.981 | S. cerevisiae deletion strains, locus YNR049C, strain mso1, stronger effect = lower value 0.965 | S. cerevisiae deletion strains, locus YNR052C, strain pop2, stronger effect = lower value 0.991 | S. cerevisiae deletion strains, locus YOL006C, strain TOP1, stronger effect = lower value 1.01 | S. cerevisiae deletion strains, locus YOL012C, strain htz1 1.43 | S. cerevisiae deletion strains, locus YOL147C, strain pex11, stronger effect = lower value 0.98 | S. cerevisiae deletion strains, locus YOR001W, strain rrp6, stronger effect = lower value 0.988 | S. cerevisiae deletion strains, locus YOR061W, strain CKA2, stronger effect = lower value 0.985 | S. cerevisiae deletion strains, locus YOR069W, strain VPS5, stronger effect = lower value 0.989 | S. cerevisiae deletion strains, locus YOR070C, strain gyp1, stronger effect = lower value 0.994 | S. cerevisiae deletion strains, locus YOR080W, strain dia2, stronger effect = lower value 0.988 | S. cerevisiae deletion strains, locus YOR083W, strain WHI5, stronger effect = lower value 1.01 | S. cerevisiae deletion strains, locus YOR106W, strain vam3, stronger effect = lower value 0.998 | S. cerevisiae deletion strains, locus YOR136W, strain idh2, stronger effect = lower value 0.991 | S. cerevisiae deletion strains, locus YOR144C, strain elg1, stronger effect = lower value 0.988 | S. cerevisiae deletion strains, locus YOR231W, strain MKK1, stronger effect = lower value 0.963 | S. cerevisiae deletion strains, locus YOR265W, strain rbl2, stronger effect = lower value 0.999 | S. cerevisiae deletion strains, locus YOR270C, strain vph1, stronger effect = lower value 0.997 | S. cerevisiae deletion strains, locus YOR290C, strain snf2, stronger effect = lower value 0.962 | S. cerevisiae deletion strains, locus YOR316C, strain cot1, stronger effect = lower value 0.98 | S. cerevisiae deletion strains, locus YPL051W, strain arl3, stronger effect = lower value 1.01 | S. cerevisiae deletion strains, locus YPL055C, strain LGE1, stronger effect = lower value 0.974 | S. cerevisiae deletion strains, locus YPL078C, strain atp4, stronger effect = lower value 0.989 | S. cerevisiae deletion strains, locus YPL106C, strain sse1, stronger effect = lower value 0.956 | S. cerevisiae deletion strains, locus YPL240C, strain hsp82, stronger effect = lower value 1 | S. cerevisiae deletion strains, locus YPL241C, strain CIN2, stronger effect = lower value 0.991 | S. cerevisiae deletion strains, locus YPL256C, strain CLN2, stronger effect = lower value 0.908 | S. cerevisiae deletion strains, locus YPR119W, strain clb2, stronger effect = lower value 0.991 | S. cerevisiae deletion strains, locus YPR141C, strain kar3, stronger effect = lower value 0.963 | S. cerevisiae deletion strains, locus YPR163C, strain tif3, stronger effect = lower value 0.978 | S. cerevisiae deletion strains, locus YPR167C, strain met16, stronger effect = lower value 0.976 | S. cerevisiae deletion strains, strain wtn01, stronger effect = lower value 0.96 | S. cerevisiae strains, strain wild type, stronger effect = lower value 0.973
